Screens: PubChem BioAssay, National Center for Advancing Translational Sciences (NCATS)
POLI inh: blocks human DNA polymerase iota activity | Pol iota fluorescent replication assay, 10 min | Potency, µM (doses to about 115 µM), hits mostly inhibitors | Q9UNA4 | 390,000 compounds, 1% hits
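Pol iota at 10 nM preincubated 15 min with compounds at room temperature; reaction started with fluorescent substrate, 50 nM final. Fluorescence read kinetically at 0 and 10 min; buffer-only wells as negative control.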
POLK inh: DNA polymerase kappa (human) inhibition | 400,000 compounds, 0.53% hits | Potency, µM (titrated, usually from 107 µM), actives largely listed as inhibitors | purified Pol kappa, fluorescent DNA synthesis assay, 10 min | AID 588579 | Q9UBT6
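Fluorescent qHTS in 1536-well format: enzyme (10 nM) and compound sat 15 min at room temperature before 50 nM substrate (final) was added. Signal taken at 0 and 10 min; no-enzyme buffer wells were negative controls.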
Pol eta inh: blocks human DNA polymerase eta activity. Q9Y253. recombinant Pol eta, fluorescent DNA replication assay. Potency, µM (top dose mostly 114 µM), hits mostly inhibitors. 390,000 compounds, 1.2% hits. AID 588591
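Pol eta (10 nM) was preincubated with compounds for 15 min at room temperature, after which fluorescent replication substrate (50 nM final) was added to start the reaction. Fluorescence was read kinetically at 0 and 10 min.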
L3MBTL1 inh: blocks human L3MBTL1; AID 485360; AlphaScreen L3MBTL1–H3K9me1 peptide binding; Potency, µM (top dose mostly 57.1 µM), most hits filed as inhibitors; 230,000 compounds, 0.66% hits; note: nearly all actives have a fitted effect of over 60% in size
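L3MBTL1 50 nM + b-AHA-H3(1-15)K9me1 75 nM, 30 min RT; compound added, 30 min RT; streptavidin donor/Ni-chelate acceptor beads 10 ug/mL each final, 30 min RT dark; AlphaScreen read.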
APE1 inh: APE1 (human) endonuclease inhibition. recombinant APE1, TAMRA/BHQ-2 abasic DNA cleavage fluorescence. Potency, µM (top dose mostly 65.8 µM), hits mostly inhibitors. 350,000 compounds, 0.35% hits. AID 2517; note: nearly all actives have a fitted effect of over 55% in size
Target sequence (P27695 whole entry, looked up): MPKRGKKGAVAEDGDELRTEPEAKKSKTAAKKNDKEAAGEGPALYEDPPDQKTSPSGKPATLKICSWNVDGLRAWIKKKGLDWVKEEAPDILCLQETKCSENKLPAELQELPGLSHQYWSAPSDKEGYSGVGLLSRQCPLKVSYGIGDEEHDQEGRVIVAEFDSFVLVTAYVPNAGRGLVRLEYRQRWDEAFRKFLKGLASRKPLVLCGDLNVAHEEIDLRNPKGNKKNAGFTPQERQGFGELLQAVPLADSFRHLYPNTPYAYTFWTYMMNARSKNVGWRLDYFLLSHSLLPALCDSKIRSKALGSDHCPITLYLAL
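Kinetic fluorescence read (525 ex/598 em nm, three reads 60 s apart) of AP-site incision; signal = third minus first read. Enzyme 0.75 nM, dual-labelled THF duplex 50 nM, compound preincubation 15 min RT.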
POLB inh: DNA polymerase beta (human) inhibition | AID 485314 | Pol beta primer extension/strand displacement, fluorescence kinetic | Potency, µM (titrated, usually from 114 µM), actives largely listed as inhibitors | P06746 | 340,000 compounds, 1.3% hits
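Homogeneous kinetic assay of primer extension and strand displacement by 10 nM Pol beta, preincubated 15 min at room temperature with compound before 50 nM substrate (final) was added. Read at 0 and 10 min; four-parameter Hill fit.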
Numbers stand for hits; i = inactive; ? = inconclusive; nt = no result shown; [ ] = dose if it differs, or a comment. Rows were chosen to be rich in hits. Some 2.5% of all compounds tested hit in one or more screens of this group. Calls come from the whole dose curve; as a rule, active = well fitted curve in the direction sought with a large enough effect; inconclusive = small, poorly fitted or top-dose-only effect, or another doubt; inactive = no such curve, though single readings can be large; an effect the other way counts as inactive or inconclusive.

SMILES | POLI inh | POLK inh | Pol eta inh | L3MBTL1 inh | APE1 inh | POLB inh
CNC[C@H]1Oc2c(NS(=O)(=O)c3ccc(OC)cc3)cccc2C(=O)N([C@H](C)CO)C[C@H]1C | i | i | i | i | i | nt
Cc1c(C(=O)NCc2cccc(Br)c2)oc2ccc3c(c12)C(=O)CC(C)(C)O3 | 79.4µM | ? | nt | nt | nt | i
CCOc1ccccc1NC(=O)C1CCC(CNS(=O)(=O)c2ccc3c(c2)CCCC(=O)N3)CC1 (configuration not stated) | i | i | i | nt | nt | i
Cc1ccc(/C=c2\sc3nc(-c4cccs4)nn3c2=O)o1 | ? | ? | ? | ? | ? | 18µM
COc1ccc(Cl)cc1Nc1nnc(-c2ccncc2)s1 | i | i | ? | nt | 8.44µM | ?
Cc1c(Cc2ccccc2)c(=O)oc2c(C)c(OCC(=O)N[C@@H](Cc3ccccc3)C(=O)O)ccc12 | i | i | 50µM | i | i | 50µM
CCOC(=O)c1c(NC(=O)/C=C/C(=O)O)sc(C)c1-c1ccc(Cl)cc1 | ? | i | 79.4µM | i | i | i
CCCCC(CC)CN=C(N)NC(N)=NCCCCCCN=C(N)NC(N)=NCC(CC)CCCC (configuration not stated) | ? | ? | 89µM | i | i | nt
Cc1ccc(N2CC(C(=O)OCC(=O)Nc3ccc(Cl)cc3)CC2=O)cc1 (configuration not stated) | 79µM | i | i | i | i | nt
O=C(O)CC/C(=N/NC(=O)c1cn(-c2ccccc2)nc1-c1ccccc1)C(=O)O | 25µM | i | i | i | i | i
COC(=O)c1c(NC(=O)c2ccc(C(C)(C)C)cc2)sc2c1CCC(C)C2 (configuration not stated) | i | i | i | nt | nt | i
CC1=NN(c2ccccc2)C(=O)C1C(=S)SC1CC(=O)NC1=O (configuration not stated) | nt | nt | i | nt | nt | nt
COC(C(=O)C(O)C(C)O)C1Cc2cc3cc(OC4CC(OC5CC(O)C(O)C(C)O5)C(O)C(C)O4)c(C)c(O)c3c(O)c2C(=O)C1OC1CC(OC2CC(OC3CC(O)C(OC)C(C)O3)C(O)C(C)O2)C(O)C(C)O1 (configuration not stated) | 22µM | 79µM | 11µM | nt | nt | nt
Cc1ccc(NC(=O)C2CCCN2C(=O)OCc2ccccc2)cc1F (configuration not stated) | ? | 79.4µM | i | nt | i | i
O=C(CBr)c1ccc(Oc2ccc(C(=O)C[n+]3cccc(Br)c3)cc2)cc1 | 79µM | i | nt | nt | nt | nt
CCc1ccccc1OCCSc1nnc(-c2cc(OC)c(OC)c(OC)c2)o1 | i | i | i | nt | nt | ?
Cc1cccc(-c2csc(N3CCC(C(N)=O)CC3)n2)c1 | nt | nt | nt | nt | i | nt
CCN(CC)c1ccc(/C=N/N2C(=O)c3ccccc3C2=O)c(O)c1 | i | ? | i | i | ? | i
O=C(COc1ccc2ccccc2c1)N1c2ccccc2Sc2ccccc21 | i | i | i | i | i | i
O=C1CCN(Cc2ccccc2)C=C1c1ccc(Br)cc1 | i | i | i | i | i | nt
CN(C)C(=O)C1Cc2ccccc2CN1S(=O)(=O)c1ccc(F)cc1 (configuration not stated) | i | i | i | i | i | i
Cc1ccc2[nH]c(=O)c(CN(Cc3ccco3)Cc3nnnn3Cc3ccccc3)cc2c1 | i | i | nt | nt | nt | nt
CCC(C)COC(c1ccccc1)(c1ccccc1)C(Oc1nc(C)cc(C)n1)C(=O)O (configuration not stated) | 79.4µM | i | i | nt | i | i
COc1cc(OC)cc(C(=O)NCC(=O)OCC(=O)N2c3ccccc3NC(=O)C2(C)C)c1 | i | i | i | i | i | ?
NC(C(=O)O)C(O)c1ccc(O)c(O)c1 (configuration not stated) | nt | 0.24µM | nt | nt | nt | nt
SMILES | POLI inh | POLK inh | Pol eta inh | L3MBTL1 inh | APE1 inh | POLB inh
O=C1CCC(C(=O)N2CCCCCC2)CN1CCc1ccc(Cl)cc1 (configuration not stated) | i | i | i | nt | i | i
Cc1noc(C)c1-c1cncnc1NCc1ccccc1 | nt | i | nt | nt | i | nt
COc1cccc(=O)c2c(C)n(-c3cc(C)cc(C)c3)c(C)c12 | i | i | ? | i | i | i
COc1ccc(NC(=O)CSc2ccc(-c3sc(C)nc3C)nn2)cc1OC | ? | i | i | nt | i | 25.1µM
COc1ccc2c(c1)C(=O)CC2 | i | i | nt | nt | nt | nt
O=C(CSc1ccc2nnc(-c3cccc(F)c3)n2n1)NCc1ccco1 | ? | i | i | i | i | 79µM
CC(OC(=O)c1ccc(NC(=O)CC#N)cc1)C(=O)NC(c1ccccc1)c1ccccc1 (configuration not stated) | ? | i | 50µM | i | i | nt
Cc1nc2ccccc2nc1/C=C/c1ccc(N(C)C)cc1 | i | i | nt | nt | nt | nt
COc1cccc(CNC(=O)C2CCC(CNS(=O)(=O)c3ccc(Br)s3)CC2)c1 (configuration not stated) | i | i | i | nt | nt | i
CC(=O)Nc1ccc(NC(=O)C(C)Sc2nc3ccccc3c(=O)n2Cc2ccco2)cc1 (configuration not stated) | i | i | i | i | i | nt
COc1cccc(CNC(=O)CCc2c(C)c3cc4c(C)coc4cc3oc2=O)c1 | i | i | i | nt | nt | i
COc1ccc2ccccc2c1C1CC(=O)N2CN(Cc3ccco3)CSC2=C1C#N (configuration not stated) | ? | i | 89µM | i | i | 50µM
O=C(CSc1nnc(-c2cccnc2)o1)Nc1ccc(Cl)cc1 | i | i | i | ? | i | i
CCOc1ccc(NC(=O)c2cccc(-n3cccc3)c2)cc1S(=O)(=O)N1CCOCC1 | nt | nt | nt | 5.6µM | 1.3µM | nt
CC(N=C1NS(=O)(=O)c2ccccc21)C(=O)Nc1ccc(F)cc1Cl (configuration not stated) | i | i | i | i | i | nt
Cc1ccc(OCc2nn3c(-c4ccco4)nnc3s2)cc1 | i | i | i | i | i | i
O=C1CC(c2ccc(Cl)cc2)c2c(O)cc(O)cc2O1 (configuration not stated) | i | i | i | nt | i | i
O=C(Cc1ccccc1Cl)Nc1ccc(S(=O)(=O)Nc2nccs2)cc1 | i | i | i | nt | i | i
CCC(CC)C(=O)Nc1cccc(C(=O)NCc2ccco2)c1 | 39.8µM | ? | ? | ? | i | 3.16µM
CCOc1ccc(OCCC(=O)NNC(=O)c2nn(C)c(=O)c3ccccc23)cc1 | ? | i | ? | nt | ? | 35µM
COc1cccc(N2CCN(C(=O)c3ccc4nc[nH]c4c3)CC2)c1 | ? | i | 89µM | nt | i | i
COc1ccccc1-c1ccc(/C=C2/C=C(CC(C)C)OC2=O)o1 | ? | i | i | ? | i | 25µM
COc1ccc(-n2nc3c(N4CCC(C(=O)NCc5ccccc5C)CC4)nnc(C)c3c2C)cc1 | ? | i | i | i | i | 79.4µM
CCCCC1CCC(C(=O)Nc2ccccc2N2CCOCC2)CC1 (configuration not stated) | i | i | i | i | i | nt
Cc1cc(C)nc(OC(C(=O)O)C(OCC(C)C)(c2ccccc2)c2ccccc2)n1 (configuration not stated) | i | i | ? | nt | i | i
Cn1c(N)c(C(=O)COC(=O)CNC(=O)c2ccccc2)c(=O)n(C)c1=O | i | i | i | i | i | nt
CCOC(=O)Nc1ccc(/C=C/c2ccnc3ccccc23)cc1 | i | i | nt | nt | nt | nt
